# Screens from PubChem.
# HP1b chromo inh: HP1-beta chromodomain-methylated histone interaction inhibition | Potency, µM (titrated, usually from 114 µM), hits mostly inhibitors | P83916 | AlphaScreen HP1-beta / biotin-H3K9me3 peptide binding | 0.56% of 390,000 active; further: nearly all actives have a fitted effect of over 70% in size
#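 AlphaScreen: HP1-beta (50 nM) preformed 30 min with biotin-H3(1-18)K9me3 peptide (50 nM) in PBS pH 7.4, 0.01% Tween-20. Compound added for 30 min at RT, then streptavidin donor/nickel chelate acceptor beads (10 ug/mL) for 30 min.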
# L3MBTL1 inh: blocks human L3MBTL1. Q9Y468. AlphaScreen L3MBTL1–H3K9me1 peptide binding. Potency, µM (top dose mostly 57.1 µM), most hits filed as inhibitors. 0.66% of 230,000 active. AID 485360; further: nearly all actives have a fitted effect of over 60% in size
#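 L3MBTL1 (50 nM) pre-complexed 30 min with biotinylated H3(1-15)K9me1 peptide (75 nM), then compounds added for 30 min at room temperature; AlphaScreen streptavidin donor/nickel chelate acceptor beads (10 ug/mL final) read after 30 min dark incubation.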
# BAZ2B inh: BAZ2B (human) inhibition. Q9UIF8. AlphaScreen BAZ2B-H3K14Ac peptide displacement. Potency, µM (titrated, usually from 114 µM), usual class: inhibitors. 4.4% of 360,000 active. AID 504333; further: nearly all actives have a fitted effect of over 60% in size
#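 AlphaScreen displacement of biotin-H3(5-23)K14Ac peptide (50 nM final) from BAZ2B (50 nM final) in PBS pH 7.4, 0.01% Tween-20; complex preformed 30 min RT, then compounds (top 110 uM) 30 min RT, beads 20 min dark.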
# VDR inh: blocks the human vitamin D receptor | P11473 | VDR-SRC2-3 peptide fluorescence polarization, 2 h | Potency, µM, actives largely listed as inhibitors | 0.93% of 400,000 active | AID 504847
#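 Compounds are added to VDR with labelled SRC2-3 coactivator peptide and held 2 h at room temperature. Inhibition of the VDR–peptide interaction is then read as a change in fluorescence polarization.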
# JMJD2A Tudor inh: inhibitors of human JMJD2A Tudor domain; 4.4% of 390,000 active; Potency, µM (doses to about 114 µM), most hits filed as inhibitors; AID 504339; AlphaScreen JMJD2A-Tudor / H3K4me3 peptide binding; further: nearly all actives have a fitted effect of over 50% in size
# Target sequence (O75164 whole entry, looked up, the tested form may be a part): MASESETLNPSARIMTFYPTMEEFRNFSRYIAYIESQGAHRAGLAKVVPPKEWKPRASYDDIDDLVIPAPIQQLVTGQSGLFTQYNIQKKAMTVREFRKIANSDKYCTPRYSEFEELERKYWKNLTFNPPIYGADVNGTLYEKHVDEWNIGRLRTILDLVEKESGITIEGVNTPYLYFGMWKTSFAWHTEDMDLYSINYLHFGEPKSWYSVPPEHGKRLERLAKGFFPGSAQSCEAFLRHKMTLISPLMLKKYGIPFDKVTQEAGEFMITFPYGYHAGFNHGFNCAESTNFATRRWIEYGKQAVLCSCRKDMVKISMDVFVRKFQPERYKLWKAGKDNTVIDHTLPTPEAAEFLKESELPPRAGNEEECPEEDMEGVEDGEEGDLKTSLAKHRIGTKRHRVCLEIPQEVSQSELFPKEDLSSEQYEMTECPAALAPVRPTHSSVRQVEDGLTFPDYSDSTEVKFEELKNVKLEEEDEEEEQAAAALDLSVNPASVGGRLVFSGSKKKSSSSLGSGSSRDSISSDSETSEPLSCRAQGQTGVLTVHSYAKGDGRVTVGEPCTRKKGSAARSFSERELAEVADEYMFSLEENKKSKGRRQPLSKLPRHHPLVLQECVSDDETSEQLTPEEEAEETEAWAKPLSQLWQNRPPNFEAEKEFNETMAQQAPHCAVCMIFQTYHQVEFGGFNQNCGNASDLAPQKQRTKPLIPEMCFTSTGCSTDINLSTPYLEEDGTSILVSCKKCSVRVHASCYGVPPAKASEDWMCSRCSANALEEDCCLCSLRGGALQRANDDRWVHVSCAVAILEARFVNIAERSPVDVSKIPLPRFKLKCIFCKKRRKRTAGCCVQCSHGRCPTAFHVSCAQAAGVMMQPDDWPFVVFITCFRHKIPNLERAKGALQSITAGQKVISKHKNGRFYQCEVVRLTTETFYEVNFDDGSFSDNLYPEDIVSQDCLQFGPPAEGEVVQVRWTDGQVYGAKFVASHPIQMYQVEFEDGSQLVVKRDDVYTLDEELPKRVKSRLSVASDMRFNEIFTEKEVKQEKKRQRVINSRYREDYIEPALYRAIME
# PLK1 PBD inh: blocks phosphopeptide binding to human PLK1 polo-box domain | 2.8% of 360,000 active | Potency, µM, most hits filed as inhibitors | AID 720504 | Plk1 PBD binding of FITC phosphopeptide, fluorescence polarization | P53350; further: series mostly up to about 57 µM; nearly all actives have a fitted effect of over 65% in size
# Numbers stand for hits; - = inactive; ? = inconclusive; . = no result given; [ ] = dose if it differs, or a comment. Rows were chosen to be rich in hits. Some 6.9% of all compounds tested hit in one or more screens of this group. The call rests on the fitted dose curve; in most records, active means well fitted curve in the direction sought with a large enough effect; inconclusive means small, poorly fitted or top-dose-only effect, or another doubt; inactive means no such curve, though single readings can be large; an effect the other way counts as inactive or inconclusive.
SMILES,HP1b chromo inh,L3MBTL1 inh,BAZ2B inh,VDR inh,JMJD2A Tudor inh,PLK1 PBD inh
O=[N+]([O-])c1cccnc1Sc1ccc(Br)cc1,?,.,.,-,56µM,-
O=[N+]([O-])c1ccc(CN2CCN(c3ccccc3Cl)CC2)o1,?,-,50.1µM,-,22.4µM,-
Cc1ccc(CNC(=O)c2ccc(Cn3nc(C)c(Cl)c3C)o2)cc1,-,-,50.1µM,-,?,-
Cc1ccc(S(=O)(=O)N2C[C@H]3C(=O)C[C@@H](c4ccc(Cl)cc4)N(S(=O)(=O)c4ccccc4C)[C@H]3C[C@H]2c2ccc(Cl)cc2)cc1,.,.,.,.,.,-
CCOc1ccccc1NC(=O)Cn1c(=O)oc2cc(Cl)ccc21,-,.,-,-,-,-
COc1cc(/C=N/N2CCN(C3c4ccccc4-c4ccccc43)CC2)cc(OC)c1OC,?,-,-,-,?,-
COc1ccc(N=C2NN=C(c3ccc4c(c3)OCCO4)CS2)cc1,?,.,?,-,?,27µM
COC(=O)CCCC1=CC2=C(c3ccccc3)C(=O)C(C)(OC(=O)C3CCCC3)C(=O)C2=CN1Cc1ccc(OC)cc1 (stereo not drawn),?,.,?,-,50µM,?
CCCCCc1cc(=O)oc2c(C(CCN3CCCCC3)c3cc(OC)c(OC)c(OC)c3)c(OC)cc(OC)c12 (stereo not drawn),-,.,-,-,?,-
COc1ccc(-c2nnc3ccc(SC(C)C)nn23)cc1OC,-,.,.,-,-,.
CC(O)(c1ccccc1)c1nc(-c2cc3ccccc3o2)cs1 (stereo not drawn),.,.,.,.,.,-
O=S(=O)(NCc1ccccc1Cl)c1ccc(N2CCCCS2(=O)=O)cc1,-,.,-,-,-,.
CC(C)(C)NC(=O)CN(Cc1ccc2c(c1)OCO2)C(=O)CNS(=O)(=O)c1ccccc1,-,.,-,-,79µM,?
CN(CP(=O)(O)CN(C)S(C)(=O)=O)S(C)(=O)=O,-,-,89.1µM,-,50.1µM,-
O=C(CSc1nc2c(c(=O)[nH]1)CCCC2)Nc1ccc(Br)cc1,-,.,-,-,-,.
COc1cc(C(CCN2CCOCC2)c2c(OC)cc(OC)c3ccc(=O)oc23)cc(OC)c1OC (stereo not drawn),.,.,.,-,.,.
CCNc1c(C(=O)O)ccc2c1C(=O)c1ccccc1C2=O,-,-,35µM,-,-,-
CCc1ccc(C(=O)NC(=S)Nc2ccc(N3CCOCC3)cc2)cc1,?,-,20µM,-,?,-
COc1cccc(N2CCN(C(=O)CCn3nc(C)c(S(=O)(=O)N4CCCC4)c3C)CC2)c1,-,.,?,-,?,.
Cc1ccc(S(=O)(=O)N2CCOCC2)cc1NC(=O)COC(=O)CNC(=O)c1ccccc1,-,-,-,-,-,-
CN(C)S(=O)(=O)N(CC(=O)N(Cc1ccccc1)Cc1ccccc1)c1ccccc1,-,.,56µM,-,?,-
CCc1ccc(C(c2c(C)nn(-c3ccccc3)c2N)c2c(C)nn(-c3ccccc3)c2N)cc1,-,-,?,-,56.2µM,-
COc1cccc2[nH]c3c(N4CCN(Cc5ccc6c(c5)OCO6)CC4)ncnc3c12,.,-,35.5µM,.,.,.
CC(C)COc1ccc(C(=O)CCN2CCCCC2)cc1,-,-,-,?,-,21µM
Cc1ccc(C(NC(=O)C(C)C)c2cc([N+](=O)[O-])c3cccnc3c2O)cc1 (stereo not drawn),-,25µM,7.9µM,-,25µM,-
SMILES,HP1b chromo inh,L3MBTL1 inh,BAZ2B inh,VDR inh,JMJD2A Tudor inh,PLK1 PBD inh
O=c1c(-c2ccco2)nc2ccccc2n1C(CCc1ccccc1)c1nc2ccccc2[nH]1 (stereo not drawn),.,.,.,.,.,3µM
COCCCNC(=O)[C@@H](Cc1ccccc1)NC(=O)CC[C@H]1O[C@@H](n2ccc(=O)[nH]c2=O)[C@H](O)[C@@H]1O,.,.,.,.,.,-
Cc1ccc(CNC(=O)CSc2ccsc2[N+](=O)[O-])cc1,-,-,-,-,-,-
CCOc1ccc(-c2nc(SC(C(C)=O)C(=O)N(C)C)c3c(=O)n(C)c(=O)n(C)c3n2)cc1 (stereo not drawn),-,.,-,-,-,.
O=C(NCc1ccccc1Cl)c1ccc2c(c1)ncn2-c1cccc(F)c1,-,.,-,-,-,.
O=C(NCCc1ccccc1)c1ccc(CSc2nc3ccncc3n2Cc2ccccc2)cc1,-,.,-,-,-,.
COc1ccccc1NS(=O)(=O)c1cccc(NC(=S)NCCN2CCOCC2)c1,-,-,-,-,-,24µM
Cc1cc(C)cc(-n2nnc(-c3nc(-c4ccccc4F)no3)c2C)c1,-,.,-,-,-,.
COc1ccc(S(=O)(=O)N2CCN(Cc3cc(OC)c(OC)c(OC)c3)CC2)cc1,?,-,?,-,3.2µM,-
Cc1cc(C)cc(Nc2nnc(-n3nc(C)cc3C)c3ccccc23)c1,-,.,-,-,-,.
O=C(/C=C/c1ccco1)NC(=S)Nc1cccc(-c2nc3ccccc3o2)c1,-,-,45µM,-,50µM,-
COc1ccc(C(=O)c2coc(-c3ccccc3C(=O)O)c2C(=O)O)cc1,-,-,-,-,-,-
O=C(NNC(=S)NC(=O)c1ccccc1[N+](=O)[O-])c1ccccc1Cl,-,-,-,-,-,-
Cc1ccc(C=C(C#N)C(=O)c2ccccc2)cc1,.,.,.,.,.,1.9µM
COc1ccccc1NS(=O)(=O)c1cccc(NC(=O)NCCCl)c1,-,-,-,?,-[11.4 µM],27µM
O=C(Cc1ccc(Br)cc1)Nc1ccc(S(=O)(=O)NCC2CCCO2)cc1 (stereo not drawn),-,-,-,?,22µM,24µM
CCn1nnnc1SCC(=O)N1CCN(c2ccccc2)CC1,-,.,-,-,-,-
Cc1ccccc1-c1ccccc1N,-,-,-,-,-,-
COc1cccc(-n2c(=O)c3sccc3n(Cc3cc(=O)n4cc(Cl)ccc4n3)c2=O)c1,-,.,-,-,-,.
CN(C)CC1CC/C(=C\c2ccc(O)cc2)C1=O (stereo not drawn),?,.,.,22µM,89µM,6.7µM
CCCCC(=O)Nc1ccc(N2CCN(C(=O)c3ccco3)CC2)cc1,-,.,-,-,-,-
CC(C)(NO)/C(=N/O)c1ccc(Br)cc1,-,-,?,-,28.2µM,-
COc1ccc(OCC(O)CN2CCN(Cc3ccc4c(c3)OCO4)CC2)cc1 (stereo not drawn),-,-,-,-,-,-
COc1ccc(CN2C(=O)c3ccccc3C2C(=O)NC2CCCCCC2)c(OC)c1 (stereo not drawn),-,.,-,-,-,-
CN(C)S(=O)(=O)c1cccc(NC(=S)N/N=C/C2CC=CCC2)c1 (stereo not drawn),-,-,-,?,12.6µM,-
Brc1ccc(-c2nn3c(-c4ccccn4)nnc3s2)o1,-,?,17.8µM,-,14.1µM,-
Cc1ccc2c(c1)C(=O)CCN2,-,.,-,-,-,-
Cc1ccc(/C=N/N2CCN(C3c4ccccc4-c4ccccc43)CC2)o1,?,-,35.5µM,-,44.7µM,-
CNc1cncc(-c2cccc(NS(C)(=O)=O)c2)n1,.,.,.,.,.,-
